The record followed here is the OligoGym collection.
Also: reference of the scale not given here.

The first assay addresses CYTH1. The experiment in a line: pooled miR-30 sensor sort-seq; sequence = guide strand. Conditions: shRNA.
For the sequence TAACTTGGTCTTTATTGTCGGG, the sensor-assay potency score (higher = more potent) was -0.54.
The same measure, in the same setting: under TTGGTCTTTATTGTCGGGGATA stands -1.5; under TGCACTGACAATATCGCTGGGC, 0.0607.
TTGTCAGTCAGAATGAACCAGC returned a sensor-assay potency score (higher = more potent) of -0.752.
Same read-out and setting: under TATTGCACTGACAATATCGCTG stands -0.0444; under TAGGAAACACTTGAGAACCAGG, -0.778.

The next assay addresses CYTH4. The assay is described as above. Conditions: shRNA.
Regarding AAGGACAACACGTAGCAGGTGT, the sensor-assay potency score (higher = more potent) worked out at 0.877.
Still for that read-out and setting: under TTGAGGTTGGCGAACTCGTGGC stands -0.377.
TTCATGGACACAAAGCGCTCGA gave a sensor-assay potency score (higher = more potent) of -0.11.
The same measure, in the same setting: under TCCATGTTGAACTTCTTGCGCC stands -1.08; under TGTAACTCTTCCGTCTCCCCGC, -0.31.
Turning to TGATCCTCTGTAACTCTTCCGT, the sensor-assay potency score (higher = more potent) is -0.462.
Same read-out and setting: under TTGTCGGTCAGGATGAACCAGC stands -0.768; under TTGAGCAGCCAACCCTCCCGGT, -1.04; under TTTCGGTGCCACTTGATCCTCT, -0.308.
With TAGCAGGTGTCTGTGGACTGGA, the sensor-assay potency score (higher = more potent) is -0.452.
For TTGGATATAGCACCCATCCTGC, the sensor-assay potency score (higher = more potent) was -0.488.

A further assay addresses CYorf15A. The description is as above. Conditions: shRNA.
TTGTGCATTTACAACATGGAGT: the sensor-assay potency score (higher = more potent) is -0.696.
Still for that read-out and setting: under TATCTTTTCCATTATTTGCTTT stands -0.915.
TTGCATTGTAAAGCTTGCTGAC returned a sensor-assay potency score (higher = more potent) of -0.311.
Sequence TACAACATGGAGTTGCTGCTTT had a sensor-assay potency score (higher = more potent) of 0.408.
Sequence AAGACTTTTTCTTTGTTCCTGT showed a sensor-assay potency score (higher = more potent) of 0.524.
The same measure, in the same setting: under TTATTTGCTTTACAAAGTCTAG stands -0.983; under TTCTTTGTTATAAAGTCACGGC, -0.192.
Still for that read-out and setting: under TTGGAGTTGATTATTAACTAAA stands -1.56.
Same read-out and setting: under TAAAGCTTGCTGACCAGACGGA stands 0.11.
Sequence ATTTACAACATGGAGTTGCTGC gave a sensor-assay potency score (higher = more potent) of -0.262.
Still for that read-out and setting: under TTGCTTTACAAAGTCTAGTAGG stands -0.465.
For the sequence TCTGCTTTCTCTCTTAACCCAC, the sensor-assay potency score (higher = more potent) is -0.243.

Another assay concerns the target DAGLA. The assay is described as above. Conditions: shRNA.
In turn, TTGAGGTCGAGGTACTTGGTGT gave a sensor-assay potency score (higher = more potent) of -0.552.
In the case of TCTTCTTGATGTACTCAGCTGA, the sensor-assay potency score (higher = more potent) stood at 0.266.
On to TATACAATATACAGAAACCTTT, for which the sensor-assay potency score (higher = more potent) is -0.353.
Same read-out and setting: under TTTTCTAAACTCTAAGAGCCAC stands -0.539; under TTAGGAACGGTGCACACTCATG, -1.56; under ATTCTTGGCAGTGAGGTCGTTG, -0.825.
TTGTAGTTCTCCAGCACCTTGT: the sensor-assay potency score (higher = more potent) was -0.221.
TTGAGGGTCGGATACTGTGGGC: the sensor-assay potency score (higher = more potent) was -1.18.
On the same count and under the same terms, under TATATTTATAGAATAAGCTATA stands -0.774.
Same read-out and setting: under TATAGTTAGGTCGCTGGGGTGG stands -0.742; under TTAAGTACAAAAAAAGTCTGGG, 0.278.
